Rin1 Abl inh = blocks binding of human Rin1 to Abl; TR-FRET Rin1/Abl binding, biochemical; AID 588664; P00519+Q13671; inhibition, % at 7.35 µM; 360,000 tested, 0.4% active; in the data active means inhibition above about 5%, passing the limit was not always enough
AI-2 QS modul = modulators of Vibrio harveyi AI-2 quorum sensing system; Vibrio harveyi JMH597 AI-2 luminescence/OD600 ratio, 9 h; hits give low values; strain lacks LuxN and CqsS sensors; 0 = neutral-control median; activity change, % at 7.5 µM; 300,000 tested, 0.4% active; AID 2094; in the data active means activity change below about -75%, passing the limit was not always enough;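 further: luminescence divided by OD600 gain over 9 h not by final OD600 alone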
sPLA2-III inh = Blocks human group III sPLA2 activity; inhibition, % at 12.2 µM; AID 743126; Q9NZ20; 370,000 tested, 0.56% active; QFRET BODIPY PC-A2 liposome hydrolysis, fluorescence;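 active means inhibition above mean plus 3 SD of compounds lying within the high and low control bounds, cut at about 19% in these data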;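 further: 0% = median of test compound wells and 100% = no enzyme DMSO wells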
Target sequence (Q9NZ20 whole entry, looked up): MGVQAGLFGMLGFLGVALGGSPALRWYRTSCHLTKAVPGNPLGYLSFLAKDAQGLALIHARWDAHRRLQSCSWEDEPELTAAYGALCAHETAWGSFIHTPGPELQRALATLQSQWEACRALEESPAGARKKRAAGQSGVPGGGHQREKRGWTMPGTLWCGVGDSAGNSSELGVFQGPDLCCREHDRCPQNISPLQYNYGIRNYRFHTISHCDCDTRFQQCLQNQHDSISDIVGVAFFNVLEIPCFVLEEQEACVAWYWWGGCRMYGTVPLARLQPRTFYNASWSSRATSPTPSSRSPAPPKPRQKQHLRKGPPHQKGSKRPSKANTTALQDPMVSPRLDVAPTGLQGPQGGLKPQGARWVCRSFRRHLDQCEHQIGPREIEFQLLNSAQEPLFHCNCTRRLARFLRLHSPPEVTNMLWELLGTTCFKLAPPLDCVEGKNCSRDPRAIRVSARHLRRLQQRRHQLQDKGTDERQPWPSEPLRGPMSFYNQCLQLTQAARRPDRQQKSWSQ
ARNT-TACC3 inh = disruptors of human ARNT/TACC3 interaction; 390,000 tested, 0.66% active; AlphaScreen His-ARNT PAS-B/GST-TACC3 binding, luminescence; TACC3 fragment carries E629A point mutation; Q9Y6A5; AID 623870; inhibition, % at 9.99 µM;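 active means mean inhibition of replicates at least 50% and at least half of replicates each reaching 50%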;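 further: 0% = complete ARNT plus TACC3 wells and 100% = ARNT alone without TACC3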
Active calls of the source: *; nt = not tested or not shown. Sampled rows, rich in hits. Any-hit rate of the full collection: about 1.5%.

SMILES	Rin1 Abl inh	AI-2 QS modul	sPLA2-III inh	ARNT-TACC3 inh
O=C(Nc1nnc(-c2ccco2)o1)c1ccc(N2C(=O)CCC2=O)cc1	2	13	2	58*
NCCC(=O)NCCc1cnc[nH]1	-1	nt	15	nt
CCOC(=O)N(C)C[C@@H]1OCc2cnnn2CCCC(=O)N([C@@H](C)CO)C[C@H]1C	nt	nt	nt	-4
COc1ccc(C(Nc2ccccn2)c2oc(CO)cc(=O)c2O)cc1 (stereo not drawn)	7.4*	13	4	nt
COc1cc(/C=N/n2c(-c3n[nH]c4c3CCC4)n[nH]c2=S)cc(OC)c1O	-1	29	11	-6
C[C@H](CO)N1C[C@H](C)[C@H](CN(C)Cc2ccc(C(F)(F)F)cc2)Oc2c(NS(=O)(=O)c3ccccc3)cccc2C1=O	nt	nt	nt	1
CN1CC(=O)N(CC(=O)Nc2ccc(SC(F)F)cc2)C1=O	2	-86*	0	18
CN1CCC(=O)N(CCOc2ccccc2)CC1	10	31	6	60*
CC1=NN(c2nc3ccccc3[nH]2)C(=O)/C1=C/N(C)C	-4	17	nt	68*
COc1ccc(C(=S)N2CCN(c3cccc(Cl)c3)CC2)cc1	-1	-17	20*	8
NC(c1ccccc1)c1csc(Nc2ccc(C(F)(F)F)cn2)n1 (stereo not drawn)	-1	nt	6	nt
Cc1cc(-c2ccc(F)cc2)nc2cc(C(N)=O)nn12	0	13	3	41*
CC1(c2ccc(OC(F)F)cc2)NC(=O)N(CC(=O)Nc2ccccc2)C1=O (stereo not drawn)	0	-91*	-4	12
Cc1ccc(C(=O)N/C(=C/c2ccco2)C(=O)NCCCn2ccnc2)cc1	-3	21	-19	49*
CCNC(=S)NNC(=O)c1ccccn1	-1	-24	4	67*
O=C(CSc1nnnn1-c1ccc(O)cc1)c1cc2ccccc2o1	-5	-77*	-24	-3
O=C(Nc1ccc(C(F)(F)F)cc1)N[C@@H]1C=C[C@@H](CC(=O)N2CCCCC2)O[C@H]1CO	nt	nt	nt	46*
O=C(C1CCOCC1)N1CC[C@H]2[C@H](CO)Nc3ccc(Br)cc3[C@H]21	nt	nt	nt	4
N#Cc1nc(-c2ccccc2Cl)oc1NCc1ccco1	-4	-80*	-6	-1
COc1cc(OC)c2c(-c3ccccc3)cc(=O)oc2c1C(CCN1CCCC(C)C1)c1ccc(N(C)C)cc1 (stereo not drawn)	-2	3	-8	45*
C/C=C/c1ccc([C@@H]2[C@@H](C#N)N(C(=O)Cc3ccccn3)[C@@H]2CO)cc1	nt	nt	nt	46*
O=C(COC(=O)Cc1ccccc1F)Nc1ccc(SC(F)F)cc1	-2	-20	-29	0
CCNC(=O)C[C@@H]1CC[C@H]2[C@@H](COc3ccc(NC(=O)Nc4ccccc4F)cc3C(=O)N2C)O1	nt	nt	nt	-10
C[C@H](CO)N1C[C@H](C)[C@H](CN(C)Cc2ccc(C(=O)O)cc2)Oc2c(NC(=O)Nc3ccccc3)cccc2C1=O	nt	nt	nt	16
Cc1noc(C)c1S(=O)(=O)N(C)C[C@H]1Oc2ccc(NC(=O)NC(C)C)cc2CC(=O)N([C@@H](C)CO)C[C@@H]1C	nt	nt	nt	-1
SMILES	Rin1 Abl inh	AI-2 QS modul	sPLA2-III inh	ARNT-TACC3 inh
O=c1[nH]c(Nc2ccccc2Cl)cc2ccccc12	5	40	-3	37*
C[N+](C)(C)CCCCCC[N+](C)(C)C	-4	8	3	-2
O=C(C[C@@H]1CC[C@H](NC(=O)c2cccc(F)c2)[C@@H](CO)O1)NCc1ccccc1	nt	nt	nt	4
Cc1ccc(S(=O)(=O)N(C)C[C@H]2Oc3c(NC(=O)Nc4cccc5ccccc45)cccc3C(=O)N([C@H](C)CO)C[C@@H]2C)cc1	nt	nt	nt	0
O/N=C/c1ccc2cccc(O)c2n1	-5	20	2	57*
O=C(OCc1cc(Cl)ccc1OC(F)F)c1ccc([N+](=O)[O-])o1	nt	-99*	nt	nt
CCCN1[C@H](C(=O)N2CCN(C)CC2)[C@@H](CO)[C@@H]2Cn3c(ccc(-c4ccccc4F)c3=O)[C@@H]21	nt	nt	nt	-1
Cc1ccc(S(=O)(=O)N(C)C)cc1NC(=O)C1CCCC1	-3	18	-2	-2
CCN(CC)CCNC(=O)c1ccc(NC2=NC3CS(=O)(=O)CC3S2)cc1 (stereo not drawn)	1	-9	2	1
COc1ccc(O)c(C2=Nc3ccccc3N=C(c3ccco3)C2)c1	0	15	3	53*
CC(=O)NC(c1ccc(C(C)C)cc1)c1ccc2cccnc2c1O (stereo not drawn)	2	34	16	5
COc1ccc(CNC(=O)Nc2cccs2)cc1OC	1	28	-6	4
COc1cc(NCCCC(C)N)c2ncccc2c1 (stereo not drawn)	-1	8	4	67*
Cc1nn(-c2ccccc2)c(C)c1C(=O)Nc1nnc(-c2ccco2)o1	-4	34	0	49*
Cc1cc(NC(=O)CCSc2ccccc2)ccc1Br	0	-87*	-6	-6
O=C(O)CC1S/C(=N/N=C/c2ccccn2)NC1=O (stereo not drawn)	-4	12	0	71*
O=C(/C=C/c1ccc(Br)cc1)NC(=S)NNC(=O)c1ccco1	1	-100*	5	-1
C[C@H](CO)N1C[C@H](C)[C@@H](CN(C)S(=O)(=O)c2ccc(F)cc2)OCCCC[C@H](C)Oc2ccc(NS(=O)(=O)c3cn(C)cn3)cc2C1=O	nt	nt	nt	4
CCOc1ccccc1NC(=S)NC1CC2CCC1C2 (stereo not drawn)	-1	18	nt	-5
Cc1c(NC(=O)CSc2nc(N)cc(N)n2)c(=O)n(-c2ccccc2)n1C	-2	nt	5	0
O=C(/C=C/c1ccc(F)cc1)NC(=S)NNC(=O)c1cnccn1	2	-57	11	64*
CC(=O)N1C[C@@H]2[C@H](c3ccccc31)[C@@H](CO)N2C(=O)Nc1ccc(F)cc1	nt	nt	nt	2
COCCNC(=O)C[C@@H]1CC[C@@H]2[C@H](COC[C@H](O)CN2S(=O)(=O)c2ccccc2C)O1	nt	nt	nt	1
CCc1nnc(NC(=O)c2ccc(S(=O)(=O)N(CCOC)CCOC)cc2)o1	-2	23	1	46*
O=C(NNc1ccccn1)C(=O)NNS(=O)(=O)c1ccc(F)cc1	-1	35	-3	63*
C[C@@H]1CN([C@H](C)CO)C(=O)c2cc(NC(=O)Nc3ccc(C(F)(F)F)cc3)ccc2O[C@H]1CN(C)C(=O)Nc1ccc(C(F)(F)F)cc1	nt	nt	nt	-10
Cc1ccc(C(=O)N/C(=C\c2ccco2)C(=O)NCCCn2ccnc2)cc1	-1	21	2	98*
O=c1c2cc(Br)ccc2nc(-c2cccc(C(F)(F)F)c2)n1O	-1	35	-3	8
C[C@H](CO)N1C[C@H](C)[C@H](CN(C)Cc2ccc(-c3ccccc3)cc2)Oc2c(NS(=O)(=O)c3cccs3)cccc2C1=O	nt	nt	nt	3
Nn1c(-c2ccccn2)nnc1-c1ccccn1	1	8	8	79*
